The structures appear in SMILES notation. In all, about 66,000 compounds went through this assay and about 720 (1.1%) were called active. The sample holds actives, similar compounds and a random draw of the others, so the mix is not that of the screen. No stated cut-off is given here; in the data, active means normalised signal below about 0.5; inactive means the rest, inconclusive results apart.

For this test, the target named is Chromobox protein homolog 7 (Homo sapiens) (UniProt O95931). As to the kind of experiment: CBX7 chromodomain binding inhibitors, primary screen, biochemical, AlphaScreen (AID 1224903). The settings on record: AlphaScreen His6-CBX7 / biotin-H3K27me3 peptide binding, stronger effect = lower value; z-score: measured here: z-score of CBX7 signal. A general note: Alpha assays give light when donor and acceptor beads are brought close together.
Chromobox protein homolog 7 (Homo sapiens), sequence (O95931 whole entry, looked up): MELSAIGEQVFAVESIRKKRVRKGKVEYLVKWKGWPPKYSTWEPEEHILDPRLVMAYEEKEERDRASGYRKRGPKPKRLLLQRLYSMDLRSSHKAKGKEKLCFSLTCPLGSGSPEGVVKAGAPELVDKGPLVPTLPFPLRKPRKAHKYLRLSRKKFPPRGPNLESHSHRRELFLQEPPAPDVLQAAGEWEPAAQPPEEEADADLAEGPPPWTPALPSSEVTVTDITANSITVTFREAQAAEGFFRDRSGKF
As for `CCOC(=O)c1cnc2c(C)cc(C)cc2c1Nc1ccccc1CC`, the normalised signal (fraction of DMSO) is 1.15 (inactive) and the z-score was 1.45.

Consider `CCOc1ccc(-n2ccnc2SCC(=O)Nc2ccccc2F)cc1`, for which the normalised signal (fraction of DMSO) is 0.617 (inactive) and the z-score stood at -0.508.

Turning to `Cc1ccc(NC(=O)C2CCCN(S(=O)(=O)c3cccc4cccnc34)C2)cc1F` (configuration not stated), the normalised signal (fraction of DMSO) was 1.02 (inactive) and the z-score turned out to be 0.516.

For `COc1ccc(CCNC(=O)CSc2nc3ccccc3[nH]2)cc1OC`, the normalised signal (fraction of DMSO) was 1.07 (inactive) and the z-score was 0.758.

In the case of `Cc1ccc(Cn2c(=O)cc(C(=O)NC3CC3)c3ccccc32)cc1`, the normalised signal (fraction of DMSO) was 0.912 (inactive) and the z-score stood at -0.873.

For `COc1ccc(-c2nnc(NC(=O)c3ccc(S(=O)(=O)N4CC(C)OC(C)C4)cc3)o2)c(OC)c1` (configuration not stated), the normalised signal (fraction of DMSO) was 0.629 (inactive) and the z-score was -8.38.

For the compound `N#Cc1nc(COc2ccc(Cl)cc2)oc1N1CCCC1`, the normalised signal (fraction of DMSO) was 0.728 (inactive) and the z-score is -11.9.

In the case of `Cc1ccccc1Cn1c(CCNC(=O)C(C)(C)C)nc2ccccc21`, the normalised signal (fraction of DMSO) is 1.12 (inactive) and the z-score stood at 1.79.

As to `O=C(c1ccc(NC2=NC3CS(=O)(=O)CC3S2)cc1)N1CCN(C2CCCCC2)CC1` (configuration not stated), the normalised signal (fraction of DMSO) was 1.05 (inactive) and the z-score came to 1.03.

With `Cc1ccc(-n2c(Cc3cccn3C)nnc2SCC(=O)Nc2ccc(C)c(Cl)c2)cc1`, the normalised signal (fraction of DMSO) is 0.926 (inactive) and the z-score was -1.77.

As to `Cc1ccc(-c2nc(C#N)c(NCCCn3ccnc3)o2)cc1`, the normalised signal (fraction of DMSO) is 0.442 (active) and the z-score is -0.658.

As to `COCCCNC(=O)c1c[nH]c2ccc(S(=O)(=O)N(C)c3cccc(C)c3)cc2c1=O`, the normalised signal (fraction of DMSO) was 1.02 (inactive) and the z-score was 0.264.

`CCOC(=O)c1cnc2cc(Cl)c(OC)cc2c1Nc1ccc(C(F)(F)F)cc1`: the normalised signal (fraction of DMSO) is 0.983 (inactive) and the z-score is -0.244.

`Cc1ccc(-c2nnc(Nc3ccc(OCC(N)=O)cc3)c3ccccc23)cc1S(=O)(=O)NC(C)C`: the normalised signal (fraction of DMSO) was 0.723 (inactive) and the z-score is -5.21.

With `CCCCN(C)S(=O)(=O)c1ccc(C(=O)Nc2nnc(C)o2)cc1`, the normalised signal (fraction of DMSO) was 0.00344 (active) and the z-score is -1.32.

On to `O=C(NC1CC1)c1ccc2c(c1)NC(=O)c1ccccc1N2`, for which the normalised signal (fraction of DMSO) was 0.861 (inactive) and the z-score came out at -2.13.

Turning to `Cc1ccc(Nc2cc(C(=O)O)c3ccccc3n2)cc1`, the normalised signal (fraction of DMSO) was 1.11 (inactive) and the z-score turned out to be 1.21.

For the compound `COc1ccc(CCNC(=O)c2cn(-c3ccc(Cl)cc3)c(=O)c3ccccc23)cc1OC`, the normalised signal (fraction of DMSO) was 1.03 (inactive) and the z-score was 0.92.

As for `CCN1CCN(c2ccc(Nc3nc(-c4ccccc4)c4cc(Cl)ccc4n3)cc2)CC1`, the normalised signal (fraction of DMSO) was 0.231 (active) and the z-score is -24.9.

`COc1cccc(-c2nc(CS(=O)(=O)CC(=O)NCCCN(CC(C)C)CC(C)C)c(C)o2)c1`: the normalised signal (fraction of DMSO) was 1.42 (inactive) and the z-score was 3.56.

Consider `CCCCNC(=O)CN1C(=O)COc2ccccc21`, for which the normalised signal (fraction of DMSO) is 0.475 (active) and the z-score is -4.69.

Consider `COc1ccc(C2CC(=O)N(CC(=O)Nc3ccc(C)c(Cl)c3)c3ccccc3S2)cc1` (configuration not stated), for which the normalised signal (fraction of DMSO) is 0.931 (inactive) and the z-score was -1.15.

In the case of `Cc1nc2cc(C(=O)NCc3ccc(F)cc3)ccc2n1-c1cccc(F)c1`, the normalised signal (fraction of DMSO) was 0.995 (inactive) and the z-score is -0.21.

As to `Cc1ccc(CNc2oc(-c3ccc(F)cc3)nc2C#N)cc1`, the normalised signal (fraction of DMSO) is 0.934 (inactive) and the z-score is -2.3.

For the compound `CCCCOc1ccc(C(=O)N(Cc2ccc(OC)cc2)C2CCS(=O)(=O)C2)cc1` (configuration not stated), the normalised signal (fraction of DMSO) is 0.91 (inactive) and the z-score turned out to be -0.0894.

`CC(C)N(CCCNC(=O)C1CCC(=O)N1Cc1ccc(F)cc1)Cc1ccccc1` (configuration not stated): the normalised signal (fraction of DMSO) is 0.995 (inactive) and the z-score was -0.146.

Turning to `CCCCn1c(C2CC(=O)N(c3ccc(CC)cc3)C2)nc2ccccc21` (configuration not stated), the normalised signal (fraction of DMSO) was 0.96 (inactive) and the z-score is -0.9.

With `Cc1ccc(-c2nc3c(C)cccn3c2Nc2ccc3c(c2)OCCO3)cc1`, the normalised signal (fraction of DMSO) is 0.63 (inactive) and the z-score is -13.9.

Regarding `O=C(Nc1ccccc1Cl)N1CCCCC1c1cccnc1` (configuration not stated), the normalised signal (fraction of DMSO) is 0.995 (inactive) and the z-score was -0.051.

As to `CCN1CCN(CCCNC(=O)c2ccc3c(c2)N(Cc2ccc(F)cc2)CCS3)CC1`, the normalised signal (fraction of DMSO) was 0.904 (inactive) and the z-score is -4.6.

In the case of `COc1ccc2c(c1OC)C(=O)N(c1ccc(O)cc1)C2`, the normalised signal (fraction of DMSO) was 0.99 (inactive) and the z-score was -0.11.

Take `Cc1ccc(-c2nnc(Nc3ccc(C(=O)N(C)C)cc3)c3ccccc23)cc1S(N)(=O)=O`: the normalised signal (fraction of DMSO) was 1.08 (inactive) and the z-score is 2.41.

Turning to `O=C(NCCCc1ccccc1)c1ccc2c(c1)N(Cc1ccccc1)CCS2`, the normalised signal (fraction of DMSO) was 0.992 (inactive) and the z-score was determined as -0.011.

As to `Cc1cc(NCC(C)c2ccccc2)n2ncnc2n1` (configuration not stated), the normalised signal (fraction of DMSO) is 1.03 (inactive) and the z-score amounted to 0.546.

For `COc1cc(-c2nc(-c3ccccc3)c(-c3ccccc3)[nH]2)ccc1OCC(=O)O`, the normalised signal (fraction of DMSO) was 0.774 (inactive) and the z-score is -0.891.

Turning to `CC1CCCCC1NS(=O)(=O)c1ccc2c(c1)CCN2C(=O)C1CCC1` (configuration not stated), the normalised signal (fraction of DMSO) was 0.937 (inactive) and the z-score was -2.14.

As to `COc1ccc(-n2c3c(cc(C(=O)NC(C)(C)C)c2=O)C(=O)CC(C)(C)C3)cc1`, the normalised signal (fraction of DMSO) was 1.06 (inactive) and the z-score stood at 0.667.

As for `Cc1ccc(Nc2nc(-c3ccccc3)c3cc(Cl)ccc3n2)cc1`, the normalised signal (fraction of DMSO) is 1.7 (inactive) and the z-score was 11.8.

`COc1ccc(-c2nnc(NC(=O)c3ccc(S(=O)(=O)N4CCC(C)CC4)cc3)o2)cc1`: the normalised signal (fraction of DMSO) was 0.796 (inactive) and the z-score is -4.6.

With `O=C(CN1C(=O)COc2ccccc21)NCCN1CCc2ccccc2C1`, the normalised signal (fraction of DMSO) is 1.06 (inactive) and the z-score turned out to be 1.85.

`CCN(CCCNC(=O)C(C)N1C(=O)COc2ccc(C)cc21)c1ccccc1` (configuration not stated): the normalised signal (fraction of DMSO) was 0.631 (inactive) and the z-score was -6.67.

For the origin of these results see PubChem BioAssay AID1224903 (Bradner/Qi Labs at DFCI, 2016).
